Assay results as given in PubChem BioAssay (NCATS).
Records with an inconclusive call do not appear. Entries that show only a call come without a potency. Calls of active or inactive are those of the source. Calls follow the shape of the dose curve; as a rule, active = well fitted curve in the direction sought with a large enough effect; inconclusive = small, poorly fitted or top-dose-only effect, or another doubt; inactive = no such curve, though single readings can be large; an effect the other way counts as inactive or inconclusive.

Assay: qHTS for Inhibitors of Plasmodium falciparum (GB4) proliferation (AID 504315); also: nearly all actives have a fitted effect of over 50% in size
Conditions: P. falciparum GB4 in erythrocytes, SYBR Green DNA, 72 h; series mostly up to 6.7 µM
How it was run: (§1)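 Erythrocytes infected with P. falciparum line (0.3% parasitemia, 2.5% hematocrit final) incubated with compounds 72 h at 37 °C, 5% CO2; SYBR Green lysis buffer added, fluorescence read next day. Normalized to 0.29 uM artemisinin and DMSO.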
Potency is read from the fitted curve at half-maximal effect.

SMILES | Potency
COC(=O)[C@H]1[C@@H](c2ccccc2)NC(=O)N(Cc2ccccc2)[C@@H]1C | inactive
COc1cccc([C@H]2Oc3ccc(OC)cc3C(=NOC[C@@H](O)COCc3ccco3)[C@H]2O)c1 | inactive
COC(=O)CC=C[C@@H](C)[C@H](OC)c1c(Br)ccc2c1OCO2 | inactive
C=CCN=C1NC(c2cccc(F)c2)C(C(=O)OC)=C(C)N1Cc1ccccc1 (stereo not drawn) | inactive
CC=COC(=O)N[C@@H](c1ccccc1)[C@]1(C(=O)OC)CCCC1=O | inactive
COC(=O)N1C(c2ccccc2)=Cc2ccccc2C1CC(C)=O (stereo not drawn) | inactive
CC(C)=CCN1C(=O)[C@]2(O[C@H](C)CC3=CCCC32)c2c(Br)cccc21 (stereo partly drawn) | inactive
COC(=O)C[C@H]1c2ccccc2C2=C(C[C@@H](C)[C@H]3C(=O)NC(=O)[C@@H]23)N1C(=O)OC | inactive
COCCN1C(=O)NC(c2cccc(C(F)(F)F)c2)C(C(C)=O)=C1C (stereo not drawn) | inactive
CC1(OC(=O)CCc2ccccc2)C(=O)C=C2C=C(c3ccsc3)OC=C2C1=O (stereo not drawn) | inactive
O=P1(O)Oc2c(c(-c3ccccc3)cc3ccc4ccccc4c23)-c2c(-c3ccccc3)cc3ccc4ccccc4c3c2O1 | inactive
COC(=O)N1C(C2CC2)=Cc2ccccc2C1CC(C)=O (stereo not drawn) | inactive
CC(C)=CCN1C(=O)[C@]2(OCCC=C[C@H]2C)c2c(Br)cccc21 | inactive
COC(=O)CC=C1c2ccc(OC)cc2[C@@H](OC)[C@@H]1C | inactive
C#CCN1C(=O)[C@]2(O[C@H](C)CC3=CCCC32)c2c(Br)cccc21 (stereo partly drawn) | inactive
COC(=O)N[C@H](c1ccccc1)C(C(=O)OC)C(=O)OC | 1510 nM (active)
C[C@@H]1CC[C@H]2C(=O)N(Cc3ccccc3)C[C@@H](O)CN2[C@@H]1c1cccc(Br)c1 | inactive
COc1cc2c(c(OC)c1OC)CC(C)=C(C)CC2NC(=O)C(F)(F)F (stereo not drawn) | inactive
CC1(O)C(=O)C=C2C=C(c3ccc(C#N)cc3)OC=C2C1=O (stereo not drawn) | inactive
COCCN1C(=O)NC(c2ccco2)C(C(=O)OC)=C1C (stereo not drawn) | inactive

SMILES | Potency
CC(CCC#N)[N+](=O)[O-] (stereo not drawn) | inactive
COC[C@@H](OC(C)=O)[C@H]1OCc2ccccc2[C@H]1C=Cc1ccccc1 | inactive
COc1ccc(-c2nc3c(c4c2C[C@H](c2ccccc2)OC4)CN(C(=O)Nc2cccc(C#N)c2)CC3)c(C)c1 | inactive
COc1ccc(COC(=O)NN=C2C[C@@H](O)[C@@H](O)[C@@H]3[C@H]4C(=O)N([C@@H](C)c5ccccc5)C(=O)[C@@H]4CC[C@H]23)cc1 | inactive
CC1(OC(=O)C2CCCC2)C(=O)C=C2C=C(c3ccsc3)N(C3CC3)C=C2C1=O (stereo not drawn) | inactive
CC(C)(C)Nc1oc(-c2ccccc2)nc1-c1ccccc1 | inactive
COc1ccc(NC2=CC(c3ccccc3)N(c3ccc(OC)cc3)C2=O)cc1 (stereo not drawn) | inactive
C[C@H]1[C@H](N=[N+]=[N-])[C@H](O)CCO[C@@H]1c1ccccc1 | inactive
COC(=O)[C@H](Cc1ccccc1)NC(=O)O[C@@H]1C(=O)c2cc(OC)ccc2O[C@H]1c1ccc(OC)c(Br)c1 | inactive
CC#CCN1c2ccccc2[C@]23CCC(=O)N(Cc4cccc(C(F)(F)F)c4)C2=NC(C(=O)OC)=C(C(=O)OC)[C@H]13 | inactive
COC1=C[C@H](C(=O)NCc2ccc(Br)cc2)[C@H](C)[C@@H](c2ccccc2)CC1=O | inactive
COC(=O)N[C@@H](c1cccc(F)c1)C(C(C)=O)C(=O)OC (stereo partly drawn) | inactive
CC(=O)C1=C(C)N(Cc2ccccc2)C(=O)NC1c1ccc(Br)cc1 (stereo not drawn) | inactive
C=CC1=C2C=C(C3CC3)N(CCOC)C=C2C(=O)C(C)(OC(=O)c2ccco2)C1=O (stereo not drawn) | inactive
COCC=CC1=CC2=CC(=O)C(C)(OC(=O)c3cnc4ccccc4n3)C(=O)C2=CN1CC1CC1 (stereo not drawn) | inactive
C=CCN1C(=O)CC[C@@]23C1=NC(C(=O)OC)=C(C(=O)OC)[C@@H]2N(C)c1ccccc13 | inactive
COC(=O)NC(c1ccccc1)c1c[nH]c2ccc(OC)cc12 (stereo not drawn) | inactive
CCCC[C@]12Cc3cc(OC)c(OC)cc3[C@H](O1)C1=C(CC3(CCCCC3)OC1=O)O2 | inactive
C=C(C)C(O)C=Cc1ccc(C(F)(F)F)cc1 (stereo not drawn) | inactive

Assay: qHTS for Inhibitors of Plasmodium falciparum (7G8) proliferation (AID 504316); also: nearly all actives have a fitted effect of over 65% in size
Conditions: P. falciparum 7G8 in erythrocytes, SYBR Green DNA, 72 h; series mostly up to 6.7 µM
How it was run: as §1

SMILES | Potency
COC(=O)[C@H]1[C@@H](c2ccccc2)NC(=O)N(Cc2ccccc2)[C@@H]1C | inactive
COc1cccc([C@H]2Oc3ccc(OC)cc3C(=NOC[C@@H](O)COCc3ccco3)[C@H]2O)c1 | inactive
COC(=O)CC=C[C@@H](C)[C@H](OC)c1c(Br)ccc2c1OCO2 | inactive
C=CCN=C1NC(c2cccc(F)c2)C(C(=O)OC)=C(C)N1Cc1ccccc1 (stereo not drawn) | inactive
CC=COC(=O)N[C@@H](c1ccccc1)[C@]1(C(=O)OC)CCCC1=O | inactive
COC(=O)N1C(c2ccccc2)=Cc2ccccc2C1CC(C)=O (stereo not drawn) | inactive
CC(C)=CCN1C(=O)[C@]2(O[C@H](C)CC3=CCCC32)c2c(Br)cccc21 (stereo partly drawn) | inactive
COC(=O)C[C@H]1c2ccccc2C2=C(C[C@@H](C)[C@H]3C(=O)NC(=O)[C@@H]23)N1C(=O)OC | inactive
COCCN1C(=O)NC(c2cccc(C(F)(F)F)c2)C(C(C)=O)=C1C (stereo not drawn) | inactive
CC1(OC(=O)CCc2ccccc2)C(=O)C=C2C=C(c3ccsc3)OC=C2C1=O (stereo not drawn) | inactive
O=P1(O)Oc2c(c(-c3ccccc3)cc3ccc4ccccc4c23)-c2c(-c3ccccc3)cc3ccc4ccccc4c3c2O1 | inactive
COC(=O)N1C(C2CC2)=Cc2ccccc2C1CC(C)=O (stereo not drawn) | inactive
CC(C)=CCN1C(=O)[C@]2(OCCC=C[C@H]2C)c2c(Br)cccc21 | inactive
COC(=O)CC=C1c2ccc(OC)cc2[C@@H](OC)[C@@H]1C | inactive
C#CCN1C(=O)[C@]2(O[C@H](C)CC3=CCCC32)c2c(Br)cccc21 (stereo partly drawn) | inactive
COC(=O)N[C@H](c1ccccc1)C(C(=O)OC)C(=O)OC | 1900 nM (active)
C[C@@H]1CC[C@H]2C(=O)N(Cc3ccccc3)C[C@@H](O)CN2[C@@H]1c1cccc(Br)c1 | inactive
COc1cc2c(c(OC)c1OC)CC(C)=C(C)CC2NC(=O)C(F)(F)F (stereo not drawn) | inactive
CC1(O)C(=O)C=C2C=C(c3ccc(C#N)cc3)OC=C2C1=O (stereo not drawn) | inactive
COCCN1C(=O)NC(c2ccco2)C(C(=O)OC)=C1C (stereo not drawn) | inactive

SMILES | Potency
CC(CCC#N)[N+](=O)[O-] (stereo not drawn) | inactive
COC[C@@H](OC(C)=O)[C@H]1OCc2ccccc2[C@H]1C=Cc1ccccc1 | inactive
COc1ccc(-c2nc3c(c4c2C[C@H](c2ccccc2)OC4)CN(C(=O)Nc2cccc(C#N)c2)CC3)c(C)c1 | inactive
COc1ccc(COC(=O)NN=C2C[C@@H](O)[C@@H](O)[C@@H]3[C@H]4C(=O)N([C@@H](C)c5ccccc5)C(=O)[C@@H]4CC[C@H]23)cc1 | inactive
CC1(OC(=O)C2CCCC2)C(=O)C=C2C=C(c3ccsc3)N(C3CC3)C=C2C1=O (stereo not drawn) | inactive
CC(C)(C)Nc1oc(-c2ccccc2)nc1-c1ccccc1 | inactive
COc1ccc(NC2=CC(c3ccccc3)N(c3ccc(OC)cc3)C2=O)cc1 (stereo not drawn) | inactive
C[C@H]1[C@H](N=[N+]=[N-])[C@H](O)CCO[C@@H]1c1ccccc1 | inactive
COC(=O)[C@H](Cc1ccccc1)NC(=O)O[C@@H]1C(=O)c2cc(OC)ccc2O[C@H]1c1ccc(OC)c(Br)c1 | inactive
CC#CCN1c2ccccc2[C@]23CCC(=O)N(Cc4cccc(C(F)(F)F)c4)C2=NC(C(=O)OC)=C(C(=O)OC)[C@H]13 | inactive
COC1=C[C@H](C(=O)NCc2ccc(Br)cc2)[C@H](C)[C@@H](c2ccccc2)CC1=O | inactive
COC(=O)N[C@@H](c1cccc(F)c1)C(C(C)=O)C(=O)OC (stereo partly drawn) | inactive
CC(=O)C1=C(C)N(Cc2ccccc2)C(=O)NC1c1ccc(Br)cc1 (stereo not drawn) | inactive
C=CC1=C2C=C(C3CC3)N(CCOC)C=C2C(=O)C(C)(OC(=O)c2ccco2)C1=O (stereo not drawn) | inactive
COCC=CC1=CC2=CC(=O)C(C)(OC(=O)c3cnc4ccccc4n3)C(=O)C2=CN1CC1CC1 (stereo not drawn) | inactive
C=CCN1C(=O)CC[C@@]23C1=NC(C(=O)OC)=C(C(=O)OC)[C@@H]2N(C)c1ccccc13 | inactive
COC(=O)NC(c1ccccc1)c1c[nH]c2ccc(OC)cc12 (stereo not drawn) | inactive
CCCC[C@]12Cc3cc(OC)c(OC)cc3[C@H](O1)C1=C(CC3(CCCCC3)OC1=O)O2 | inactive
C=C(C)C(O)C=Cc1ccc(C(F)(F)F)cc1 (stereo not drawn) | inactive
